Experimental findings from PubChem BioAssay (NCATS) are described below.

The structures appear in SMILES notation. Records with an inconclusive call do not appear. Activity calls are given as the source filed them. Unless noted, the call rests on the fitted dose curve; in most records, active means well fitted curve in the direction sought with a large enough effect; inconclusive means small, poorly fitted or top-dose-only effect, or another doubt; inactive means no such curve, though single readings can be large; an effect the other way counts as inactive or inconclusive.

The target in test [1] is Lysosomal acid glucosylceramidase (Homo sapiens) (UniProt P04062). As to the kind of experiment: Glucocerebrosidase-p2 (AID 348; in the data active means potency below about 10 µM; further: potency means the concentration at half of the fitted maximal effect). The conditions noted are these: purified GBA, blue fluorogenic substrate, 40 min. The essentials:
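Normal human glucocerebrosidase (0.2 nM) with blue fluorogenic substrate (80 uM final) in citrate/phosphate pH 5.9 with 10mM sodium taurocholate, 0.01% tween-20; 40 min RT, NaOH/glycine stop; fluorescence Ex 365/Em 440; AC50 from a titration from 0.6 nM upwards.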

A short description of test [2]: AP1 Signaling Pathway (AID 357; active means well fitted curve in either direction with a large enough effect, not every such curve was filed as active; further: on the % scale 0 is the no-effect control and ±100 the full control effect). The conditions noted are these: ME-180 AP-1-bla reporter, EGF-induced, beta-lactamase ratio, 5 h; at 7.69 µM (top of the series) unless noted. In short, it runs like this: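 AP-1-bla ME-180 cells, Opti-MEM + 0.5% dialyzed FBS, plated overnight 37 °C. Cpd titration + EC50 EGF, 5 h 37 °C. CCF4 2.5 h RT; ex 405, em 460/530 ratio → %activity, AC50.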

The target in test [3] is Cytochrome P450 1A2 (Homo sapiens) (UniProt P05177). As to the kind of experiment: p450-cyp1a2 (AID 410; calls by dose curve; further: potency means the concentration at half of the fitted maximal effect). To be noted: recombinant CYP1A2, luciferin-ME demethylation, luminescence; series mostly up to 57 µM. In short, it runs like this: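 20nM CYP1A2, 100uM Luciferin-ME (=Km), 100mM KPO4; cpd 10 min RT; +NADPH regen, 60 min RT; stop/detect 20 min; luminescence. Normalized to furafylline 57 uM = full inhibition.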
Cytochrome P450 1A2 (Homo sapiens), sequence (P05177 whole entry, looked up): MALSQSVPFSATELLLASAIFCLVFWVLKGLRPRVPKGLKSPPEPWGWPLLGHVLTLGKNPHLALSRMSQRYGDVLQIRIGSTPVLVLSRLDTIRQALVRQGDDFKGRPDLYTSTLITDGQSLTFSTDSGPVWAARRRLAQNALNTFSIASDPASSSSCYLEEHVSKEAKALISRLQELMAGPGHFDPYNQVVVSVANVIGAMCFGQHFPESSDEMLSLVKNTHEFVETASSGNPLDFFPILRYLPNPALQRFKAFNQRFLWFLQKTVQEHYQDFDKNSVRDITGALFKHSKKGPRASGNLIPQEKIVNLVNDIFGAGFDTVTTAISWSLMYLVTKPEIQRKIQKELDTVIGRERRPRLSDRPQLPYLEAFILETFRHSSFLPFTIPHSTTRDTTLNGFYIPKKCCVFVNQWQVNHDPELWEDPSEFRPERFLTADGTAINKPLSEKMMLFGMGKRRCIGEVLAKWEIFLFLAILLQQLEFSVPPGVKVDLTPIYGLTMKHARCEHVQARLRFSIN

Test [4] is described as follows: Stat Signaling Pathway (AID 446; active means well fitted curve in either direction with a large enough effect, not every such curve was filed as active;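 further: ME-180 cervical cancer cells given 40 pM IL-6 alongside compound; SIE-controlled beta-lactamase reporter measured as 460/530 nm FRET emission ratio; on the % scale 0 is the no-effect control and ±100 the full control effect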). The conditions noted are these: ME-180 (cervical carcinoma) SIE beta-lactamase reporter, IL-6 stimulated, 5 h; at 7.69 µM (top of the series) unless noted. The essentials: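 Emission at 460 and 530 nm (excitation 405 nm) reports SIE-controlled beta-lactamase in ME-180 cells. Cells received compound with 40 pM IL-6 for 5 hrs at 37 C; data scaled between 300 pM IL-6 and 125 nM JAK-inhibitor controls.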

Test [5] has as its target Glucocorticoid receptor (Homo sapiens) (UniProt P04150). The experiment in a line: GR-GFP Redistribution (AID 450;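 active means compounds whose dose series gives a full or clear partial fitted curve of increased nuclear translocation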; further: potency means the concentration at half of the fitted maximal effect). To be noted: U2OS GR-GFP nuclear translocation, laser cytometry, 2 h.
Test [6] has the same target. As to the kind of experiment: GR-EFC Redistribution (AID 451; calls by dose curve; further: potency means the concentration at half of the fitted maximal effect). To be noted: CHO-K1 GR-EFC translocation, beta-gal luminescence, 2 h. The essentials: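 CHO-K1 cells expressing nuclear EA and GR-ED fragments of b-gal; compounds titrated up to 46 uM final, 2 h at 37 C. GR nuclear translocation read as complemented b-gal luminescence after 1 h RT detection.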
Test [7] deals with Mitogen-activated protein kinase 10 (Mus musculus) (UniProt Q61831). The experiment in a line: JNK3 AlphaScreen Assay (AID 530; active means well fitted curve in either direction with a large enough effect, not every such curve was filed as active;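 further: kinase came from lysate of stimulated human HepG2 cells; signal reports phosphorylation of biotinylated GST-cJun 1-79 at Ser73 with 10 µM ATP; on the % scale 0 is the no-effect control and ±100 the full control effect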). To be noted: JNK3 lysate, c-Jun phosphorylation; series mostly up to 57.1 µM. In short, it runs like this:
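HepG2 lysate (IL-1b/TNFa pre-activated) + biotin-GST-cJun 1-79 + anti-pSer73 cJun; cpd titration, 15 min RT; ATP 10 uM start; Tris pH 7.6, MgCl2, DTT, vanadate; beads in EDTA buffer; AlphaScreen.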
On the technique in general: Alpha assays give light when donor and acceptor beads are brought close together.

Test [8] concerns the target 3',5'-cyclic-AMP phosphodiesterase 4B (Homo sapiens) (UniProt Q07343). As to the kind of experiment: qHTS Assay for Inhibitors of PDE-IV (AID 607; active means well fitted activation curve with a large enough effect in the main read-out, with a control signal flat, not every such curve was filed as active; further: % of control where 0% means no effect). To be noted: HEK293 ACTOne CNG channel cells, membrane potential fluorescence; series mostly up to 22.9 µM. The essentials:
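The readout is membrane depolarisation from a cAMP-sensing CNG channel, detected with a potential dye at ex 535/em 590. Cells were HEK293-derived (endogenous PDE-IV) at 1000 cells/well, titrated up to 22.9 uM final.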

Test [9] is described as follows: qHTS Assay for Lipid Storage Modulators (AID 1519; calls by dose curve). To be noted: Drosophila S3 cells, BODIPY lipid droplet/cell ratio, laser cytometry, cells loaded with oleic acid; for activity change, negative = inhibition: at 57.5 µM (top of the series). In short, it runs like this: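 Cells seeded at 5,000 per well were treated with compounds over a concentration series and loaded with oleic acid (400 uM, as added). Lipid droplet fluorescence (488 nm excitation, 500-530 nm channel) was read by laser-scanning cytometry and normalized to 20 uM Triacsin C.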
(In general: qHTS replaces the single test concentration by a dilution series.)

Test [10] deals with Dual specificity protein kinase CLK4 (Homo sapiens) (UniProt Q9HAZ1). As to the kind of experiment: qHTS Assay for Inhibitors of CDC-like Kinase 4 (Kinase-Glo Assay) (AID 1770). Further: nearly all actives have a fitted effect of over 65% in size. Further: potency means the concentration at half of the fitted maximal effect. To be noted: recombinant Clk4, Kinase-Glo ATP depletion luminescence; series mostly up to 66.7 µM. The essentials:
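Inhibition was judged from remaining ATP, measured by Ultra-Glo luciferase bioluminescence after Clk4 (25 nM) had acted on RS peptide at 1 uM ATP for 4.5 hours, room temperature.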

Test [11] has the same target. The experiment in a line: qHTS Assay for Inhibitors of CDC-like Kinase 4 (ADP-Glo Assay) (AID 1771). Further: nearly all actives have a fitted effect of over 70% in size. Further: potency means the concentration at half of the fitted maximal effect. To be noted: recombinant CLK4, ADP-Glo luminescence; series mostly up to 80 µM. In short, it runs like this:
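25 nM Clk4, 100 uM RS peptide, 1 uM ATP (final); 2 mM MgCl2, 0.5 mM EGTA, 2.5 mM DTT, 0.01% Triton X-100; 1 hr RT. ADP-Glo readout: ATP depletion 45 min, conversion/luciferase 30 min, luminescence.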

The target is the same in test [12]. The experiment in a line: qHTS Assay for Inhibitors of CDC-like Kinase 4 (ADP-FP Assay) (AID 1795).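 Further: recombinant human CLK4 phosphorylating RS repeat peptide at 1 µM ATP; on the % scale 0 is the no-effect control and ±100 the full control effect; nearly all actives have a fitted effect of over 60% in size.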 To be noted: Transcreener ADP fluorescence polarization; series mostly up to 50 µM. In short, it runs like this: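 Inhibition of ADP formation by 6.25 nM Clk4 is measured using 1 uM ATP and 100 uM RS repeat peptide over one hour. Produced ADP displaces a fluorescent tracer from antibody, lowering polarization.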

Test [13] addresses Ubiquitin carboxyl-terminal hydrolase 1 (Homo sapiens) (UniProt O94782). The experiment in a line: Inhibitors of USP1/UAF1: Pilot qHTS (AID 504865).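 Further: rhodamine fluorescence freed from ubiquitin-rhodamine substrate followed over time; top concentration of the series differs between compounds; on the % scale 0 is the no-effect control and ±100 the full control effect; nearly all actives have a fitted effect of over 35% in size.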 To be noted: purified USP1/UAF1, Ub-rhodamine cleavage fluorescence; series mostly up to 54.9 µM. The essentials:
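Kinetic fluorescence assay: 1nM USP1/UAF1, 15 min compound preincubation, then 150nM Ub-Rho; 480/540 nm.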

Test [14] in a line: NFAT Signaling Pathway (AID 444; active means well fitted curve in either direction with a large enough effect, not every such curve was filed as active;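 further: carbachol stimulus at about its EC50 of 1 µM final; on the % scale 0 is the no-effect control and ±100 the full control effect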). To be noted: Jurkat NFAT-bla M1, carbachol, beta-lactamase ratio, 5 h; at 7.69 µM (top of the series) unless noted. The essentials:
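Jurkat cells with NFAT-driven β-lactamase reporter and co-expressed M1 receptor, stimulated with carbachol (final 1 uM, ~EC50), compound titration, 5 h at 37 °C. CCF4 loaded 1 h at RT; 460/530 nm ratio gave %activity and AC50.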

The target in test [15] is Cytochrome P450 3A4 (Homo sapiens) (UniProt P08684). As to the kind of experiment: qHTS Assay for Activators of Cytochrome P450 3A4 (AID 885). Further: nearly all actives have a fitted effect of over 65% in size. To be noted: recombinant CYP3A4, Luciferin-PPXE luminescence, 60 min; series mostly up to 57.1 µM. The essentials: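 Activators are scored by enhanced luminescence from CYP3A4 conversion of luciferin-PPXE (25uM, equal to KM) to luciferin, after 60 min at RT with an NADPH-regenerating system.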
Cytochrome P450 3A4 (Homo sapiens), sequence (P08684 whole entry, looked up): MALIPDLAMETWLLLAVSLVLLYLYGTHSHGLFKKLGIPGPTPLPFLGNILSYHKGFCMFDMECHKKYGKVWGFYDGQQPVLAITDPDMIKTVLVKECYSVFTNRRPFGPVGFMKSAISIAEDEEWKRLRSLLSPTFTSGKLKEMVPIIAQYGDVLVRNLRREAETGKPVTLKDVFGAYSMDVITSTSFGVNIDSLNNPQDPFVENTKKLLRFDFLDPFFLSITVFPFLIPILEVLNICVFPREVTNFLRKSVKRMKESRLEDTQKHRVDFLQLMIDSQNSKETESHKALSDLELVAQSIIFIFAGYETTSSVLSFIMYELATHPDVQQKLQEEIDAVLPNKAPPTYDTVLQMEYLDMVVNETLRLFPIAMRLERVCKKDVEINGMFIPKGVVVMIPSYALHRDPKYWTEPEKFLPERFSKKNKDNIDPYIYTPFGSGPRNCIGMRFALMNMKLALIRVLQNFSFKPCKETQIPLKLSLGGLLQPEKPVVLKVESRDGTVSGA

For test [16] the target is unchanged. As to the kind of experiment: qHTS Assay for Inhibitors and Substrates of Cytochrome P450 3A4 (AID 884). Further: nearly all actives have a fitted effect of over 50% in size. Further: potency means the concentration at half of the fitted maximal effect. To be noted: recombinant CYP3A4, Luciferin-PPXE luminescence; series mostly up to 57.1 µM. The essentials:
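Luminescent readout of luciferin produced by CYP3A4 (20 nM) dealkylation of Luciferin-PPXE, 25 uM (its KM). NADPH-driven reaction ran 60 min at RT after 10 min compound preincubation; data scaled to 57 uM ketoconazole as 100% inhibition.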

[17] abbreviates: measured here: cell count channel max response.
Setting [18] is: measured here: lipid channel max response.

Glucocorticoid receptor (Homo sapiens), sequence (P04150 whole entry, looked up, the tested form may be a part): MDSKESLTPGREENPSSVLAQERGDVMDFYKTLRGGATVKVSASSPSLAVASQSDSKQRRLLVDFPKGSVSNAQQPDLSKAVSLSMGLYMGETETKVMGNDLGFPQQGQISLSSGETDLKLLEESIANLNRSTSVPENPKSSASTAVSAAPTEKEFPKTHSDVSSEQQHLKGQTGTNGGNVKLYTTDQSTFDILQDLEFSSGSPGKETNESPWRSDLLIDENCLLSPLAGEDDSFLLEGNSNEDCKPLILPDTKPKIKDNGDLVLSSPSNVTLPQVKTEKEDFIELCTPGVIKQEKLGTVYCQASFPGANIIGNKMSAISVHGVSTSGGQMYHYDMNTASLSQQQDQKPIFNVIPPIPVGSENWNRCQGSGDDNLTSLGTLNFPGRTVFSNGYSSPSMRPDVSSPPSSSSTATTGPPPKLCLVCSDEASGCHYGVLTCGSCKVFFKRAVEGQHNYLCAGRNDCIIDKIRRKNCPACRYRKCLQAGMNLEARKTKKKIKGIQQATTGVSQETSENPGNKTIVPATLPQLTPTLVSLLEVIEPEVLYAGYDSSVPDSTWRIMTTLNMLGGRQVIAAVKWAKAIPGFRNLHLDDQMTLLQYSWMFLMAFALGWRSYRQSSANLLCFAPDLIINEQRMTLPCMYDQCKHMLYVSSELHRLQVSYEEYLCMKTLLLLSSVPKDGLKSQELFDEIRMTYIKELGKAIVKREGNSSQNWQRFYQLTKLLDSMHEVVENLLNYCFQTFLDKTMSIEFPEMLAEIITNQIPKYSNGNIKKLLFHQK
Dual specificity protein kinase CLK4 (Homo sapiens), sequence (Q9HAZ1 whole entry, looked up): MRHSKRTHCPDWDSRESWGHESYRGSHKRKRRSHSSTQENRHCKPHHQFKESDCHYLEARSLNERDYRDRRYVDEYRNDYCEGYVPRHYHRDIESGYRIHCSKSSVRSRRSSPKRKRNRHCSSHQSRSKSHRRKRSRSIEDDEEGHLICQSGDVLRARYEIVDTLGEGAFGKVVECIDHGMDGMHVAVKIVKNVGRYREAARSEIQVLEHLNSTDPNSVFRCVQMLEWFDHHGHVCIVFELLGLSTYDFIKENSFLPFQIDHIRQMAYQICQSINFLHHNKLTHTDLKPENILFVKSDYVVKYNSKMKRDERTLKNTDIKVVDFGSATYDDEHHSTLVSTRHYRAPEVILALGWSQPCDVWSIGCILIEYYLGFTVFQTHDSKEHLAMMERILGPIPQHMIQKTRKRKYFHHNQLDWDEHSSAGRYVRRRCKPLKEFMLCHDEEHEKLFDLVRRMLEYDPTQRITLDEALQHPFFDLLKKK
3',5'-cyclic-AMP phosphodiesterase 4B (Homo sapiens), sequence (Q07343 whole entry, looked up): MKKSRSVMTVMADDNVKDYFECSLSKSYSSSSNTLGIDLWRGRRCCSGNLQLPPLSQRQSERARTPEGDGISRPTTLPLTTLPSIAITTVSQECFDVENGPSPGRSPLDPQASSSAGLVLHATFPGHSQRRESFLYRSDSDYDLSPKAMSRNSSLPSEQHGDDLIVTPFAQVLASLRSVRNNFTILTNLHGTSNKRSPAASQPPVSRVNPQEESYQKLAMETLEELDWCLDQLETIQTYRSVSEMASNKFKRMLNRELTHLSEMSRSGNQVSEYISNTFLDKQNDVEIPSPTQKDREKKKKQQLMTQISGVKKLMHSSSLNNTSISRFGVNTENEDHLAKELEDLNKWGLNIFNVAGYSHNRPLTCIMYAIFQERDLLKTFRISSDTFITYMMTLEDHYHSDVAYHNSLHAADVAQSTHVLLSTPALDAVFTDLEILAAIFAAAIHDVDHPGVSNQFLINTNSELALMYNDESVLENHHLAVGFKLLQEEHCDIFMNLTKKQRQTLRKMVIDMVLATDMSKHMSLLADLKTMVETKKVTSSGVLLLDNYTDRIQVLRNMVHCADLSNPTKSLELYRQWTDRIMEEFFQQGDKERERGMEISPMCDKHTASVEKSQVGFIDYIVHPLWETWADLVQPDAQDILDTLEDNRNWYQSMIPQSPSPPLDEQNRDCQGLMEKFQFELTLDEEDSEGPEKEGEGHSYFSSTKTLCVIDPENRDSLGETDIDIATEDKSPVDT
Lysosomal acid glucosylceramidase (Homo sapiens), sequence (P04062 whole entry, looked up): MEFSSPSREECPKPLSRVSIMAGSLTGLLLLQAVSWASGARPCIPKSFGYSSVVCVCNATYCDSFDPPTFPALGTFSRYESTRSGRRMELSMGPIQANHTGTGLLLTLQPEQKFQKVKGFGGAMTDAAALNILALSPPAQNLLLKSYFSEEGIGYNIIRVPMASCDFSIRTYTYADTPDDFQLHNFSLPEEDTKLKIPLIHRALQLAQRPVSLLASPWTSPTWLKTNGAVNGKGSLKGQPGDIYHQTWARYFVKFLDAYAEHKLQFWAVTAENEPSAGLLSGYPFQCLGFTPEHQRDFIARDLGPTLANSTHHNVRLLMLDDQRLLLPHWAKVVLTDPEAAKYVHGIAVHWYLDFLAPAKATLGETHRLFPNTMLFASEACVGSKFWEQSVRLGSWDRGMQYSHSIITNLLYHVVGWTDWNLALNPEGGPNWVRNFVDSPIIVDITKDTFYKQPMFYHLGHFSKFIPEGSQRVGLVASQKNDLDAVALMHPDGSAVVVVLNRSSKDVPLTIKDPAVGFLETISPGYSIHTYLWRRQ
Ubiquitin carboxyl-terminal hydrolase 1 (Homo sapiens), sequence (O94782 whole entry, looked up): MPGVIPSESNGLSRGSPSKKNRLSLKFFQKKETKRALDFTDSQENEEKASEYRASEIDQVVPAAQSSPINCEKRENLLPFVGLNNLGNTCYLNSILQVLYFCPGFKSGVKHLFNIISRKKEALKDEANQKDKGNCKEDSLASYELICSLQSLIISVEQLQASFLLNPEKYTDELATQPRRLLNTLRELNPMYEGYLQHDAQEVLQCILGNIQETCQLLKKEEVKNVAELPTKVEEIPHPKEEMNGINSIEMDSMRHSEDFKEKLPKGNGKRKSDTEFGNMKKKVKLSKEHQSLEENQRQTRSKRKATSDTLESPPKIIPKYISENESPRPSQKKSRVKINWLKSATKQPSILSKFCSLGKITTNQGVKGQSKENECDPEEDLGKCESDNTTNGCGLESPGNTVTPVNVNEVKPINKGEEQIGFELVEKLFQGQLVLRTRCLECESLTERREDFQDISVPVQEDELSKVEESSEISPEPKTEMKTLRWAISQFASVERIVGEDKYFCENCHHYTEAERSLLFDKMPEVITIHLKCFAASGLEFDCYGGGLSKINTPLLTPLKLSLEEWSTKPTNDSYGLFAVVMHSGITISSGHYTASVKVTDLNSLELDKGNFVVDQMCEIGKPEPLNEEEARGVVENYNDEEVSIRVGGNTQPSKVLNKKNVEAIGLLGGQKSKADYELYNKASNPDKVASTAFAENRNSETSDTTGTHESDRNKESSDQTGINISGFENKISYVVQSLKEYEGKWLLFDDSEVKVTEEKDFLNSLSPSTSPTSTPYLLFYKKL

On to `CN(C)Cc1ccccc1-c1cc(NCc2cccs2)ncn1`, for which the Potency was > 11.4 µM (inactive) in test [1], 25.1 µM (active) in [3], > 46 µM (inactive) in test [5] and > 46 µM (inactive) in test [6]. The activity change, negative = inhibition in [2] is 9.46% (inactive); in [9] it was 3.12% (inactive). Moreover, the activity, negative = inhibition in [4] was 1.42% (inactive). Besides, the Potency entry in [7], in test [8], in test [10], in [11], in [12] and in test [13] was “inactive” in each case. Besides, the max response in [9] (setting [17]) amounted to 23.4%; in [9] (setting [18]) it was 25.3%.

Turning to `COc1ccccc1-c1ccc2ncnc(NCCNC(C)=O)c2c1`, the Potency is > 11.4 µM (inactive) in test [1]; 5.01 µM (active) in test [3]; > 46 µM (inactive) in test [5]; > 46 µM (inactive) in test [6]; 11.2 µM (active) in [10]; 15.8 µM (active) in test [11]. Further, the figures for the activity change, negative = inhibition in [2], in [14] and in [9] were 11.9% (inactive), 3.1% (inactive) and 1.76% (inactive), respectively. The activity, negative = inhibition in test [4] was -8.48% (inactive). Moreover, the Potency result in test [7], in test [8], in test [15] and in test [13] was “inactive” each time. Also, the max response in test [9] (setting [17]) is -6.93%; in [9] (setting [18]), -7.23%.

`O=c1c(-c2cccs2)nc2cnc(N3CCNCC3)nc2n1C1CC1`: the Potency in [1] is > 11.4 µM (inactive); in test [3], 2 µM (active); in test [5] it was > 9.22 µM (inactive); in test [6], > 46 µM (inactive); in test [16], 6.31 µM (active). For the same compound, the figures for the activity change, negative = inhibition in [2], in test [14] and in test [9] were 5.15% (inactive), 0.706% (inactive) and 1.95% (inactive), respectively. Also, the activity, negative = inhibition in test [4] is 14.5% (inactive). Besides, the Potency result in [7], in [8], in test [15], in test [10], in test [12] and in test [13] was “inactive” throughout. Further, the max response in test [9] (setting [17]) was 1.24%; in test [9] (setting [18]) it was -0.825%.

As for `Cc1ccccc1-c1ccc2ncnc(N3CCN(C)CC3)c2c1`, the Potency in test [1] is > 11.4 µM (inactive); in [3], 3.16 µM (active); in test [5], > 46 µM (inactive); in [6] it was > 46 µM (inactive); in test [16], 3.98 µM (active); in test [11] it was 31.6 µM (active). Moreover, the activity change, negative = inhibition in [2] is 25.8% (inactive); in test [14] it was -10.1% (inactive); in test [9], -2.02% (inactive). In addition, the activity, negative = inhibition in [4] was -2.42% (inactive). The Potency result in [7], in test [15], in test [12] and in test [13] was “inactive” in each case. The max response in test [9] (setting [17]) was 10.5%; in [9] (setting [18]) it was -2.94%.

Turning to `Cc1ccccc1-c1cncnc1N1CCN(C)CC1`, the Potency in [1] was > 11.4 µM (inactive); in test [3], 15.8 µM (active); in test [5] it was > 46 µM (inactive); in test [6], > 46 µM (inactive); in [16], 1.58 µM (active). The values for the activity change, negative = inhibition in test [2] and in test [9] were 7.79% (inactive) and 4.3% (inactive), respectively. Besides, in [4], the activity, negative = inhibition is 11.4% (inactive). Further, the Potency result in [7], in test [8], in [15], in test [10], in [12] and in test [13] was “inactive” in each case. For the same compound, the values for the max response in test [9] (setting [17]) and in test [9] (setting [18]) were 4.53% and 8.66%, respectively.

As for `CN1CCN(c2ncc3nc(-c4ccc(F)cc4)c(=O)n(C4CC4)c3n2)CC1`, the figures for the Potency in test [1], in test [3] and in [6] were > 11.4 µM (inactive), 12.6 µM (active) and > 46 µM (inactive), respectively. In addition, the activity change, negative = inhibition in test [2] was 9.67% (inactive); in test [14], 24.4% (inactive); in test [9], -0.731% (inactive). The activity, negative = inhibition in test [4] was 18.6% (inactive). The Potency entry in test [7], in [8], in [16], in test [10], in test [12] and in [13] was “inactive” throughout. The max response is 7.24% in test [9] (setting [17]) and 4.22% in [9] (setting [18]).
